What follows are sequences tested against PRSS27 (assay: pooled miR-30 sensor sort-seq; sequence = guide strand). Settings: shRNA.
Also: reference of the scale not given here.

In order of rising sensor-assay potency score (higher = more potent):
1. TTGCTGTAGAGCAGGTTGCACT  -1.36
2. TTTGCTGTAGAGCAGGTTGCAC  -0.973
3. TCATTCTTGATGGTTTTGGGTT  -0.872
4. TACAGGGACGTCTCAGAGGTGT  -0.7
5. TAGAGCAGGTTGCACTTGGGTG  -0.65
6. ATACATAGCGTGTGGTCCCGGC  -0.586
7. TGACACGGATGTAGACACCTGG  -0.413
8. AAACTCGGTGTCTTTGCTGTAG  -0.247
9. TTGGTAGCCAAACTCGGTGTCT  -0.152
10. TGCAGTTTGGGGATGATCCGAT  0.0447

What follows are sequences tested against PRSS35 in the same assay as above. Settings: shRNA.

In order of rising sensor-assay potency score (higher = more potent):
1. TCACATTTAATACACAACCAGC  -0.906
2. TTGAGTCGGCTCAAGAACCAAA  -0.83
3. TTGGATTCGTCGGACACACTGC  -0.732
4. TTGTCCAAGATGCTGAACCTGC  -0.668
5. TAATACACAACCAGCATCCTAT  -0.461
6. TTTCTTTTTGTGAGCACGCTTC  -0.433
7. TTACCATCATCTTAGCATCTGC  -0.234
8. TAACTTTCTGTCTCTATTCTGA  -0.225
9. TACACCTGTCTCTTTCTCCTAA  -0.12
10. TAGAACAAACTATTTCTCCCAT  0.0739
11. TTCCTCATCTTCAACAACCCTA  0.185
12. AAATCTTGAACTTTCACCCTGG  0.84

What follows are sequences tested against PRSS57 in the same assay as above. Settings: shRNA.

In order of rising sensor-assay potency score (higher = more potent):
1. TCGGACCTTGGCCTCCATCAGT  -1.55
2. TCTCTGTGGCTGAAGCAGTGGG  -1.07
3. TACACGTCGGGGGTCTTGGGGT  -1.06
4. TCGATGCCAAACACCTGCTGGG  -0.917
5. AAGTCAGACACGAAGCCCCAGC  -0.91
6. ATCGATGCCAAACACCTGCTGG  -0.864
7. AGCATCGATGCCAAACACCTGC  -0.826
8. TGGTAGTCGGGGTGTGTGGTGA  -0.823
9. ACACCTGCGTGTACACGTCGGG  -0.753
10. TTCACGGGCAGCATCAGGGCGG  -0.51
11. ACAAAGGCGGACACCTGCGTGT  -0.414
12. TGTGGTGAGAGCATCGATGCCA  0.623

The sequences below were run against PRUNE in the same assay as above. Settings: shRNA.

In order of rising sensor-assay potency score (higher = more potent):
1. TAGAGGTCGGGACTCCTGCAGA  -0.699
2. TTGTCTATAGATAGTCTTCTGG  -0.685
3. TTTCTCTCTAGCTTGAGGCAGG  -0.511
4. TATAGATAGTCTTCTGGTCTTT  -0.453
5. TTAAATAATAAAATGTGTCTGA  -0.11
6. TTCCTTGTCCACTTGCTCCCTG  0.334
